According to the supplement of paper PMC4723716:
± gives the uncertainty stated by the source. In all, about 9,900 compounds were measured (“viability index relative to DMSO control”: median about 1, lowest 2% from about 0.85 on). The entries come from a sample that favours the lowest values as a whole.

System: Plasmodium falciparum NF54 stage V gametocytes
Test: viability index relative to DMSO control (fraction); higher = less gametocyte killing
Conditions: 2.5 µM, incubation time: 72 h
How it was run: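 In 1,536-well plates, 10 µl of serum-free medium holding P. falciparum NF54 stage V gametocytes (0.75% gametocytemia, 1.25% hematocrit) received compound at 2.5 µM for 72 hr at 37°C in low oxygen. After one to two hours with 3 µl of 2.5 µM MitoTracker Red CMXRos containing 0.13% saponin, red particles of 20–70 µm2 were counted in a single field per well. Viability index is reported as the particle count over the plate mean of wells treated with solvent only.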

[1] = library set: Broad Institute DOS
[2] = library set: Broad Institute Blood Stage

Structure (SMILES): C[C@@H]1CN([C@@H](C)CO)C(=O)c2ccccc2-c2ccccc2CO[C@@H]1CN(C)C(=O)Nc1ccc(-c2ccccc2)cc1
- viability index [1]: 0.977 ± 0.016

Structure (SMILES): C[C@H]1CN([C@@H](C)CO)C(=O)c2cc(/C=C/c3ccccc3)cnc2O[C@@H]1CN(C)S(=O)(=O)c1ccccc1F
- viability index [1]: 1.03 ± 0.082

Structure (SMILES): CCC(=O)N1[C@@H](CO)[C@@H]2c3ccccc3N(C(=O)Nc3ccc(Cl)cc3)C[C@@H]21
- viability index [1]: 1.1 ± 0.044

Structure (SMILES): C[C@@H]1CN([C@H](C)CO)C(=O)c2cccc(NC(=O)c3nc4ccccc4s3)c2O[C@H]1CN(C)C(=O)Nc1ccc2c(c1)OCO2
- viability index [1]: 0.9047 ± 0.0069

Structure (SMILES): COc1cccc(CN2CCCCN3[C@H](CO)[C@@H](c4ccc(C#Cc5cccnc5)cc4)[C@@H]3C2)c1
- viability index [2]: 0.841 ± 0.06

Structure (SMILES): COc1ccc(NC(=O)N2CC[C@@]3(CC2)CN([C@H](CO)c2c3c3ccc(OC)cc3n2C)C(=O)C2CCC2)cc1
- viability index [1]: 0.785 ± 0.057

Structure (SMILES): CNC[C@@H]1OCCCC[C@@H](C)Oc2ccc(NC(=O)Nc3ccc(OC)cc3)cc2C(=O)N([C@H](C)CO)C[C@H]1C
- viability index [1]: 1.05 ± 0.011

Structure (SMILES): C[C@@H]1CN([C@H](C)CO)C(=O)CCCn2cc(nn2)CO[C@@H]1CN(C)Cc1ccccc1
- viability index [1]: 0.986 ± 0.035

Structure (SMILES): O=C(Cc1cccnc1)N1CC(=O)N2[C@H](CO)[C@@H](c3ccc(C4=CCCCC4)cc3)[C@H]2C1
- viability index [1]: 0.9507 ± 0.0051

Structure (SMILES): CCCC#Cc1ccc2c(c1)O[C@H](CN(C)Cc1ccccn1)[C@H](C)CN([C@@H](C)CO)S2(=O)=O
- viability index [1]: 0.847 ± 0.015

Structure (SMILES): COc1ccccc1-c1ccc2c(c1)[C@H]1[C@H](CCN1C(=O)C1CCC1)[C@@H](CO)N2
- viability index [1]: 0.865 ± 0.097

Structure (SMILES): O=C(CC1CC1)N1CC[C@@H]2[C@H]1c1cc(-c3ccc(F)cc3)ccc1N[C@@H]2CO
- viability index [1]: 1.046 ± 0.009

Structure (SMILES): C[C@H]1CN([C@@H](C)CO)C(=O)c2ccccc2-c2ccccc2CO[C@H]1CN(C)Cc1cccc(C(=O)O)c1
- viability index [1]: 0.958 ± 0.034

Structure (SMILES): COc1ccc(NC(=O)N2CC[C@@]3(CC2)CN([C@@H](CO)c2c3c3ccc(OC)cc3n2C)C(=O)C2CCC2)cc1
- viability index [1]: 0.897 ± 0.041

Structure (SMILES): COCC(=O)N1CC[C@@]2(CC1)CN([C@@H](CO)c1c2c2ccc(OC)cc2n1C)C(=O)c1ccccn1
- viability index [1]: 1.02 ± 0.1

Structure (SMILES): COc1ccc2c3c([nH]c2c1)[C@H](CO)N(Cc1ccncc1)C[C@]31CN(C1)C(=O)CN(C)C
- viability index [1]: 1.04 ± 0.071

Structure (SMILES): C[C@H](CO)N1C[C@H](C)[C@H](CN(C)Cc2ccc(C(=O)Nc3ccccc3N)cc2)OCc2cnnn2CCCC1=O
- viability index [1]: 0.953 ± 0.042

Structure (SMILES): COc1ccc2c3c([C@H](CO)NC[C@]33CCN(Cc4ccc(cc4)-c4ccccn4)CC3)n(C)c2c1
- viability index [2]: 0.835 ± 0.04

Structure (SMILES): COc1cccc(-c2ccccc2[C@@H]2[C@H](C#N)N(C(=O)c3ccccn3)[C@H]2CO)c1
- viability index [1]: 1.1 ± 0.072
